# From PubChem BioAssay (EPA / NIEHS)
# Records with an inconclusive call do not appear. The source holds several records for some structures; these can differ, active in one and inactive in another. Active and inactive are the calls of the source. The calls were made as follows: active = hit-call score of the fitted dose curve at least 0.9, where 1 is the maximum; inconclusive = response in the unintended direction; inactive = score below 0.9.
# Test system: not listed separately
# Test: TOX21_p53_BLA_p3_viability: Viability Assessment in the Tox21 HCT-116 p53 Agonism Beta-lactamase Assay, Phase 3 (AID 2283593);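 also: cells exposed to compound for 16 h before reading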
# How it was run: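 Cellular ATP was quantified by CellTiter-Glo luminescence, read after 30 min at room temperature. Beforehand, HCT116 cells (4000/well) received compound 5 h post-seeding, 217-fold diluted from DMSO, then incubated 16 h at 37C.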
row,SMILES,outcome
1,CC1(C)S[C@@H]2[C@H](NC(=O)[C@H](N)c3ccccc3)C(=O)N2[C@H]1C(=O)O,inactive
2,Cc1cc(C)c(S(=O)(=O)O)cc1N=Nc1cc(S(=O)(=O)O)c2ccccc2c1O,inactive
3,CCCc1c(OCCCCc2nn[nH]n2)ccc(C(C)=O)c1O,inactive
4,Clc1ccccn1,inactive
5,c1cc(N(CC2CO2)CC2CO2)ccc1Cc1ccc(N(CC2CO2)CC2CO2)cc1 (stereo not drawn),inactive
6,O=C(O)Cc1c[nH]c2ccccc12,inactive
7,NCc1ccccc1,inactive
8,CC(C)CC(=O)O,inactive
9,C[Si](C)(C)O[Si](C)(C)O[Si](C)(C)C,inactive
10,CC(C)n1c(/C=C/[C@@H](O)C[C@@H](O)CC(=O)O)c(-c2ccc(F)cc2)c2ccccc21,inactive
11,Cc1ccccc1S(N)(=O)=O,inactive
12,C=C(C)C(=O)OCC1CCCO1 (stereo not drawn),inactive
13,OCCOCCOCCOCCOCCO,inactive
14,CC(C)CC(=O)CC(C)CC(C)C (stereo not drawn),inactive
15,CCCOCCC,inactive
16,CN(C)CCC(c1ccc(Cl)cc1)c1ccccn1 (stereo not drawn),inactive
17,CC/C=C\CC1=C(C)CCC1=O,inactive
18,C[C@H]1C[C@H]2[C@@H]3CCC4=CC(=O)C=C[C@]4(C)[C@@]3(F)[C@@H](O)C[C@]2(C)[C@@]1(O)C(=O)CO,inactive
19,COCCCN,inactive
20,CC(=O)c1nccs1,inactive

# Molecular target: Cellular tumor antigen p53 (Homo sapiens) (UniProt P04637)
# Test: TOX21_p53_BLA_p3_ratio: Tox21 HCT-116 p53 Agonism Beta-lactamase Assay, Ratio, Phase 3 (AID 2283596)
# How it was run: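 Cells were seeded at 4000/well, rested 5 h at 37C, then dosed with DMSO compound solutions (217-fold dilution) for 16 h. CCF4-AM substrate was loaded for 2 h at room temperature, and the 460/530 nm emission ratio was fitted for gain of signal versus DMSO.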
# Sequence of Cellular tumor antigen p53 (Homo sapiens) (P04637 whole entry, looked up): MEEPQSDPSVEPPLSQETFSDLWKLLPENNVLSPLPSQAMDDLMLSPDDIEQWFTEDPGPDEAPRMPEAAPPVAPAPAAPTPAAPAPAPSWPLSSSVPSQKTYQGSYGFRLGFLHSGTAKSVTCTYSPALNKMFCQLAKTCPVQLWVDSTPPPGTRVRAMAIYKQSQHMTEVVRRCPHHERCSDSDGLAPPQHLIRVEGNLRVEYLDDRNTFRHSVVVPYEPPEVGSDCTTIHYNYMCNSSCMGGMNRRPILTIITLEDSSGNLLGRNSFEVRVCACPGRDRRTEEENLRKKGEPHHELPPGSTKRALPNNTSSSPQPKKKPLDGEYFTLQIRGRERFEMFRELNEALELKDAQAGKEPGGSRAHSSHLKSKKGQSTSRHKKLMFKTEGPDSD
SMILES,outcome,AC50
CC1(C)S[C@@H]2[C@H](NC(=O)[C@H](N)c3ccccc3)C(=O)N2[C@H]1C(=O)O,inactive,
Cc1cc(C)c(S(=O)(=O)O)cc1N=Nc1cc(S(=O)(=O)O)c2ccccc2c1O,inactive,
CCCc1c(OCCCCc2nn[nH]n2)ccc(C(C)=O)c1O,inactive,30.1 µM (active)
c1cc(N(CC2CO2)CC2CO2)ccc1Cc1ccc(N(CC2CO2)CC2CO2)cc1 (stereo not drawn),,81.6 µM (active)
CC1=NN(c2cc(Cl)c(S(=O)(=O)O)cc2Cl)C(=O)C1N=Nc1ccc(S(=O)(=O)O)cc1 (stereo not drawn),inactive,
O=C(O)Cc1c[nH]c2ccccc12,inactive,
CCCCCCCCCCC1CO1 (stereo not drawn),inactive,
CC(C)CC(=O)O,inactive,
C[Si](C)(C)O[Si](C)(C)O[Si](C)(C)C,inactive,
CC(C)n1c(/C=C/[C@@H](O)C[C@@H](O)CC(=O)O)c(-c2ccc(F)cc2)c2ccccc21,inactive,
CC1=C(CC=O)C(C)(C)CCC1,inactive,
Cc1ccccc1S(N)(=O)=O,inactive,
OCCOCCOCCOCCOCCO,inactive,
CC(C)CC(=O)CC(C)CC(C)C (stereo not drawn),inactive,
CN(C)CCC(c1ccc(Cl)cc1)c1ccccn1 (stereo not drawn),inactive,
CN(C)CCCN1c2ccccc2CCc2ccc(Cl)cc21,inactive,
CC/C=C\CC1=C(C)CCC1=O,inactive,
C[C@H]1C[C@H]2[C@@H]3CCC4=CC(=O)C=C[C@]4(C)[C@@]3(F)[C@@H](O)C[C@]2(C)[C@@]1(O)C(=O)CO,inactive,
COC(OC)C(C)c1ccccc1 (stereo not drawn),inactive,
COCCCN,inactive,
CC1=CCCC(C)(C)C12CCC(C)O2 (stereo not drawn),inactive,
CC(=O)c1nccs1,inactive,
COc1ccccc1OCC(O)CO (stereo not drawn),inactive,
OCCN(CCO)c1cccc(Cl)c1,inactive,

# Test system: not listed separately
# Test: TOX21_p53_BLA_p4_viability: Viability Assessment in the Tox21 HCT-116 p53 Agonism Beta-lactamase Assay, Phase 4 (AID 2283597);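 also: hits lower the luminescence signal meaning cytotoxicity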
# How it was run: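 Viability is taken as cellular ATP: after 16 h compound exposure of HCT116 cells and a 2 h room-temperature CCF4-AM substrate step, CellTiter-Glo reagent is added and luminescence is measured 30 min later.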
SMILES,outcome,AC50
CC1(C)S[C@@H]2[C@H](NC(=O)[C@H](N)c3ccccc3)C(=O)N2[C@H]1C(=O)O,inactive,
CCCc1c(OCCCCc2nn[nH]n2)ccc(C(C)=O)c1O,inactive,
c1cc(N(CC2CO2)CC2CO2)ccc1Cc1ccc(N(CC2CO2)CC2CO2)cc1 (stereo not drawn),inactive,
CC1=NN(c2cc(Cl)c(S(=O)(=O)O)cc2Cl)C(=O)C1N=Nc1ccc(S(=O)(=O)O)cc1 (stereo not drawn),inactive,
O=C(O)Cc1c[nH]c2ccccc12,inactive,
NCc1ccccc1,inactive,
CC(C)CC(=O)O,inactive,
CC(C)n1c(/C=C/[C@@H](O)C[C@@H](O)CC(=O)O)c(-c2ccc(F)cc2)c2ccccc21,inactive,43.3 µM (active)
Cc1ccccc1S(N)(=O)=O,inactive,
OCCOCCOCCOCCOCCO,inactive,
CC(C)CC(=O)CC(C)CC(C)C (stereo not drawn),inactive,
CCCOCCC,inactive,
CN(C)CCC(c1ccc(Cl)cc1)c1ccccn1 (stereo not drawn),inactive,
CN(C)CCCN1c2ccccc2CCc2ccc(Cl)cc21,inactive,73.9 µM (active)
C[C@H]1C[C@H]2[C@@H]3CCC4=CC(=O)C=C[C@]4(C)[C@@]3(F)[C@@H](O)C[C@]2(C)[C@@]1(O)C(=O)CO,inactive,
COC(OC)C(C)c1ccccc1 (stereo not drawn),inactive,
COCCCN,inactive,
CC1=CCCC(C)(C)C12CCC(C)O2 (stereo not drawn),inactive,

# Molecular target: Cellular tumor antigen p53 (Homo sapiens) (UniProt P04637)
# Test: TOX21_p53_BLA_p5_ratio: Tox21 HCT-116 p53 Agonism Beta-lactamase Assay, Ratio, Phase 5 (AID 2283599)
# How it was run: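 Beta-lactamase reporter ratio (blue 460 nm over green 530 nm, 405 nm excitation) after 2 h CCF4-AM loading, in HCT-116 cells exposed 16 h at 37 C to compounds pinned at 217-fold dilution. Increases relative to DMSO baseline scored.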
SMILES,outcome,AC50
CC1(C)S[C@@H]2[C@H](NC(=O)[C@H](N)c3ccccc3)C(=O)N2[C@H]1C(=O)O,inactive,
CCCc1c(OCCCCc2nn[nH]n2)ccc(C(C)=O)c1O,inactive,26.6 µM (active)
Clc1ccccn1,inactive,
c1cc(N(CC2CO2)CC2CO2)ccc1Cc1ccc(N(CC2CO2)CC2CO2)cc1 (stereo not drawn),,55.4 µM (active)
CC1=NN(c2cc(Cl)c(S(=O)(=O)O)cc2Cl)C(=O)C1N=Nc1ccc(S(=O)(=O)O)cc1 (stereo not drawn),inactive,
O=C(O)Cc1c[nH]c2ccccc12,inactive,
NCc1ccccc1,inactive,
CC(C)CC(=O)O,inactive,
C[Si](C)(C)O[Si](C)(C)O[Si](C)(C)C,inactive,
CC(C)n1c(/C=C/[C@@H](O)C[C@@H](O)CC(=O)O)c(-c2ccc(F)cc2)c2ccccc21,inactive,
CC1=C(CC=O)C(C)(C)CCC1,inactive,
Cc1ccccc1S(N)(=O)=O,inactive,
C=C(C)C(=O)OCC1CCCO1 (stereo not drawn),inactive,
OCCOCCOCCOCCOCCO,inactive,
CC(C)CC(=O)CC(C)CC(C)C (stereo not drawn),inactive,
CCCOCCC,inactive,
CN(C)CCCN1c2ccccc2CCc2ccc(Cl)cc21,inactive,86.8 µM (active)
CC/C=C\CC1=C(C)CCC1=O,inactive,
COC(OC)C(C)c1ccccc1 (stereo not drawn),inactive,
CC1=CCCC(C)(C)C12CCC(C)O2 (stereo not drawn),inactive,
COc1ccccc1OCC(O)CO (stereo not drawn),inactive,
